Source: PubChem (National Center for Advancing Translational Sciences (NCATS))
TbPYK inhibitor = qHTS of Trypanosoma Brucei Inhibitors; pyruvate kinase (Trypanosoma brucei), Q57TT1; TbPYK enzyme, Kinase-Glo Plus ATP luminescence, 45 min; Potency, µM (highest dose often 76.8 µM), for the others: at the top dose activity, negative = inhibition, usual class: inhibitors; hit rate 0.12% among 410,000; note: potency is the fitted concentration of half-maximal effect; % is set by controls: 0 for no effect and ±100 for the full control effect; nearly all actives have a fitted effect of over 50% in size
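TbPYK + substrate in 50 mM TEA pH 7.2, 100 mM KCl, 10 mM MgCl2, 0.05% BSA, 0.01% Tween-20; cpd pinned; ADP 130 uM final; 45 min RT; Kinase-Glo Plus 10 min; luminescence endpoint.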
FBPA Giardia inh = qHTS Assay for Inhibitors of Fructose-1,6-bisphosphate Aldolase from Giardia Lamblia. A8B2U2. Potency, µM (doses to about 59.6 µM), without a hit: at the top dose activity, negative = inhibition, usual class: inhibitors. purified Giardia FBPA. hit rate 0.71% among 290,000. AID 2451, 2010; note: potency is the fitted concentration of half-maximal effect; % is set by controls: 0 for no effect and ±100 for the full control effect; nearly all actives have a fitted effect of over 55% in size
Target sequence (A8B2U2 whole entry, looked up): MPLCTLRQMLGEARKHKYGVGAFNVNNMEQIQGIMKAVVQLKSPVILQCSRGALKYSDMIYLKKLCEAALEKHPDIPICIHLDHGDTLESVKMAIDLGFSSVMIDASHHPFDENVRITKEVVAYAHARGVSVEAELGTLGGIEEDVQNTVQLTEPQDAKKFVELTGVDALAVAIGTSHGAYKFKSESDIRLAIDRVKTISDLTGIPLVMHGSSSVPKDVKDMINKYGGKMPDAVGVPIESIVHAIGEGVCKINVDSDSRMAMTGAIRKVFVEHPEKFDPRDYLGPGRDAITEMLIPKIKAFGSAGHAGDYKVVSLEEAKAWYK
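Giardia FBPA (40 nM reagent) was preincubated 10 min at RT with compound (up to 57.5 uM final), then substrate plus GAPDH/TPI/NAD/arsenate coupling system with diaphorase/resazurin was added; resorufin fluorescence (525/598 nm) was read after 20 min.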
Shiga toxin inh = A qHTS for Small Molecule Inhibitors of Shiga Toxin. Vero cells, Shiga toxin protein synthesis inhibition reporter. inhibition, % at 38.7 µM. hit rate 9.2% among 290,000. AID 2315, 2010; in the data active = inhibition mostly above about 28%, no sharp cut-off; inactive = mostly below about 43%; note: 0% is about no effect
LmPK inhibitor = qHTS Assay for Inhibitors of Leishmania Mexicana Pyruvate Kinase (LmPK) | Q27686 | purified LmPK, Kinase-Glo ATP luminescence, 1 h | Potency, µM (titrated, usually from 57.5 µM), without a hit: at the highest dose activity change, negative = inhibition, most hits filed as inhibitors | hit rate 0.37% among 290,000; note: potency is the fitted concentration of half-maximal effect; % is set by controls: 0 for no effect and ±100 for the full control effect
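Pyruvate kinase activity monitored as ATP production (luciferase luminescence). Conditions: 0.1 nM enzyme, 0.5 mM PEP, 0.1 mM ADP, 1 h, RT; normalized against uninhibited and no-enzyme wells.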
RE007 growth inh = qHTS Assay for Inhibitors of the HIV-1 protein Vpr | S. pombe RE007 Vpr strain, BacTiter-Glo ATP luminescence, 24 h | Potency, µM (highest dose often 92.2 µM), for the others: at the highest dose activity change, negative = less growth, actives largely listed as inhibitors | hit rate 0.21% among 360,000 | AID 651644, 2012; active = well fitted falling curve with a large enough effect; inconclusive = small, poorly fitted or top-dose-only effect; inactive = no such curve, though single readings can be large or run the other way; note: potency is the fitted concentration of half-maximal effect; % is set by controls: 0 for no effect and ±100 for the full control effect; nearly all actives have a fitted effect of over 50% in size
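Fission yeast RE007 carrying one integrated HIV-1 vpr copy, seeded at OD 0.01 in PMG+AL medium with 23 nL pinned compound. Grown 24 h at 30 degrees; viability read by BacTiter-Glo luminescence after 5 min.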
Cycloheximide cs = Cycloheximide Counterscreen for Small Molecule Inhibitors of Shiga Toxin | AID 2314, 2010 | cell reporter, cycloheximide protein synthesis inhibition counterscreen | max response, % | hit rate 12% among 300,000; in the data active = max response mostly above about 13%, no sharp cut-off; inactive = mostly below about 14%; note: read at 38.3 µM for the half of the compounds with a filed dose; 0% is about no effect
* hit, by the source's call; ? = inconclusive; . = no result given. Shown is part of a subset that was picked to be rich in hits. Unless noted, calls come from the whole dose curve; as a rule, active = well fitted curve in the direction sought with a large enough effect; inconclusive = small, poorly fitted or top-dose-only effect, or another doubt; inactive = no such curve, though single readings can be large; an effect the other way counts as inactive or inconclusive.

SMILES | TbPYK inhibitor | FBPA Giardia inh | Shiga toxin inh | LmPK inhibitor | RE007 growth inh | Cycloheximide cs
COc1ccc(-c2nc3ccccn3c2NCc2ccc3c(c2)OCO3)cc1 | -3.5% | -0.4% | 49.4* | -21.7% | ? | 22.3*
Cc1ccc(C)c(OCc2cc(C(=O)NC(c3ccccn3)C(F)(F)F)no2)c1 (configuration not stated) | 4.1% | . | . | . | 3.6% | .
CCc1cccc(C)c1NC(=O)NC1COc2ccccc2C1 (configuration not stated) | -6.4% | . | . | . | . | .
Cc1ccccc1C(=O)Nc1cccc(C(=O)N/N=C/c2ccc3c(c2)OCO3)c1 | 3.6% | -6.3% | 55.4* | 1.6% | 11.2% | 19.7*
O=S(=O)(Nc1ccc(-c2cnco2)cc1)c1ccccc1 | -7.4% | -1.7% | -6.7 | -3.5% | 0.3% | 0.6
Clc1ccc(-c2nc(-c3ccncc3)no2)c(Cl)c1 | -0.5% | . | . | . | -1.1% | .
O=C(CN1CCCCC1)NC(=O)NC1CCCC1 | -14.9% | 0.3% | 55.5* | -0.6% | 9.5% | 23.2*
COc1ccc(C2/C=C\CN(C(=O)c3ccccc3)C(C)C(=O)N2Cc2ccc(F)cc2)cc1 (configuration not stated) | . | -5.9% | -13.8 | . | . | -0.3
CCc1sc(C(=O)Nc2ncccc2C)cc1C | -8.4% | 13.4% | 54.7 | -4.0% | -6.0% | 41.5*
O=C(CSc1nc2ccccc2o1)Nc1nc(-c2ccccc2)cs1 | -11.5% | -4.6% | 110.6* | 2.3% | -29.5% | 71.9*
c1ccc(-c2nnc(SCc3cn4ccsc4n3)o2)cc1 | -2.0% | 17.3% | 92.8* | -2.5% | -29.5% | 30.1*
Cc1cccc(/C=N/NC(=O)NC2CCCCC2)c1 | 2.4% | 1.9% | 68.8* | 0.2% | -17.4% | 39.4*
CCOc1cc(C#N)c(NC(=O)Cn2nnc(-c3ccc(C)cc3)n2)cc1OCC | 2.5% | . | . | . | . | .
O=c1[nH]c(=S)n(C2CCCCC2)c(O)c1C=NCCN1CCOCC1 | -1.8% | -17.2% | -3.9 | 0.5% | 5.6% | -1.9
CCOc1cc(/C=N\NC(=O)c2c(C)nc3ccccn23)ccc1O | -15.6% | -1.1% | . | 4.4% | 3.0% | 13.2*
C(=C\c1ccccc1)/C=N/N1CCN(c2ccccn2)CC1 | -8.2% | 4.7% | 48.2* | -17.4% | -13.5% | 39.4*
O=C(Oc1ccccc1)n1c(=S)oc2ccccc21 | -2.4% | ? | 34.5 | 0.1% | 1.3% | 7.9
Cn1c(COc2ccccc2)nnc1SCc1nc2ccccc2[nH]1 | 0.5% | 0.3% | -4.8 | 0.9% | 14.2% | -3.1
Cc1cc(C)n2cc(COc3ccc4ccccc4c3)nc2n1 | -9.7% | -12.0% | 66.4* | -0.1% | -5.1% | 52.7*
COC1=C2C[C@@H](C)C[C@H](OC)[C@H](O)[C@@H](C)/C=C(\C)[C@H](OC(N)=O)[C@@H](OC)/C=C\C=C(/C)C(=O)NC(=CC1=O)C2=O | . | 3.54µM* | -1.3 | . | . | 8.5
CCOc1cc(/C=C2\C(=O)N(c3ccc(C(N)=O)cc3)N=C2C)ccc1OC(=O)c1cccs1 | -9.7% | -9.6% | 12.6 | 1.8% | -11.7% | 5.5
Cc1ccc(OCCSc2nc3ccc(NC(=O)c4ccc5c(c4)OCO5)cc3s2)cc1 | -4.3% | . | . | . | . | .
CCOc1cccc(NC(=O)c2cccc(F)c2)c1 | 2.3% | -0.1% | 102.4* | -8.8% | ? | 20.2*
Clc1ccccc1-c1nc(-c2ccncc2)no1 | 1.2% | 10.0% | 97.4* | ? | ? | 26.3*
COCCCC1CCN(Cc2nc(Cc3ccccc3Cl)no2)CC1 | -5.4% | 3.6% | -9.8 | 1.6% | -8.1% | -1.6
